TMEM16A act – mouse TMEM16A channel activation, primary screen; Q8BHY3; HEK293 TMEM16A/YFP-H148Q/I152L, iodide quench fluorescence; stronger effect = lower value; B-score at 10 µM; 0.3% of 340,000 active; AID 623877;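 active = fluorescence-ratio B-score plate-corrected deviation score at least 3 library SD below zero, with starting fluorescence score within 5 deviations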;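 note: channel opened by trigger with iodide after compound preincubation; score built on the fluorescence ratio of max minus min over baseline; more negative score means more quench and so TMEM16A activation or potentiation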
CHT PAM – allosteric activators of human choline transporter CHT; Q9GZV3; CHT-expressing cells, membrane potential dye, choline EC20; stronger effect = higher value; LV-AA mutant CHT in HEK293 cells; B-score at 10 µM; 0.49% of 310,000 active; AID 488977;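 active = initial fluorescence not abnormally high and integrated response B-score, plate-corrected, over 3 SD above library mean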
Target sequence (Q9GZV3 whole entry, looked up): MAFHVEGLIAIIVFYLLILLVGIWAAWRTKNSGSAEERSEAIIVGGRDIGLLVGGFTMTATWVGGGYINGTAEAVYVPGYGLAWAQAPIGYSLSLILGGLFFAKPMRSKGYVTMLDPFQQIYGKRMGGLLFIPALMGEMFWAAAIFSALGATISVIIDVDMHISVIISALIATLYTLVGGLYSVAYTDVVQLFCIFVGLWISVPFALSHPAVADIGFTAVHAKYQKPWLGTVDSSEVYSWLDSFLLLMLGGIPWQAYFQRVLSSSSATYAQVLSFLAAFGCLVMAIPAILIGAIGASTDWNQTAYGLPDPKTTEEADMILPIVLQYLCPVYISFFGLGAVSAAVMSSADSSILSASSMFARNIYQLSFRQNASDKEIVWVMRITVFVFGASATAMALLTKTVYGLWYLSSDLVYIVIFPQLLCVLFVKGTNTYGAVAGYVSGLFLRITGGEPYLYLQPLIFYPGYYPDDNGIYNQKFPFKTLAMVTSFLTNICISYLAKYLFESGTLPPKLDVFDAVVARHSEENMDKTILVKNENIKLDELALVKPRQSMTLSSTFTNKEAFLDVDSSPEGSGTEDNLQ
Kir21 block – blocks the mouse Kir2.1 inward-rectifier potassium channel; P35561; HEK293-Kir2.1, FluxOR thallium flux fluorescence; stronger effect = lower value; B-score at 10 µM; 0.85% of 310,000 active; AID 1672;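 active = fluorescence ratio B-score at or below minus 3 SD of library scores, with starting-brightness B-score within 2 SD, cut at about -4.2 in these data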;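 note: channel flux triggered by added potassium and thallium sulfate stimulus; B-score of peak minus minimum fluorescence over baseline after thallium stimulus; more negative B-score means stronger Kir2.1 block with less thallium influx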
Rce1 inh – yeast Ras-converting enzyme inhibition. Q03530. yeast membranes, quenched prenylated peptide cleavage fluorescence. calls only. 0.27% of 290,000 active. AID 2563;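 active = fall in fluorescence gain of 50% or more versus controls, with final raw signal at or below 3038400; inconclusive = same 50% fall but final raw signal above 3038400; inactive = fall in fluorescence gain under 50%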;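 note: plate controls were neutral control wells for no effect and wells lacking membranes for full effect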
CHT inh – inhibitors of human choline transporter CHT | Q9GZV3 | CHT-expressing cells, membrane potential dye, choline response; stronger effect = lower value | 0.86% of 310,000 active | B-score at 10 µM | AID 488975;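 active = B-score over 3 SD under the library average, and starting fluorescence ratio not unusually high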;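 note: choline stimulus applied at its EC90 after an EC20 pre-addition; B-score computed on integrated fluorescence ratio after choline addition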
ANO1 block – blocks the mouse calcium-activated chloride channel TMEM16A | Q8BHY3 | HEK293 TMEM16A/YFP iodide influx fluorescence, ionomycin | normalized B-score (activity score, 25-100; higher = stronger inhibition) at 10 µM | 1.2% of 310,000 active;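 active = ratio plate-corrected score three or more library SD toward inhibition, starting fluorescence score within five deviations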;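 note: score derived from kinetic fluorescence span divided by baseline fluorescence per well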
Starred values were filed as active, the others as inactive; i = inactive; ? = inconclusive; / = not tested or not shown; + = active, no number. Most compounds without a hit are left out; they make up all but 3.2% or so of the library.

SMILES	TMEM16A act	CHT PAM	Kir21 block	Rce1 inh	CHT inh	ANO1 block
COc1ccccc1CN1CC(C(=O)NCc2cc(F)ccc2C)CCC1=O (stereo not drawn)	i	/	-0.87	i	/	/
CCN(CC(=O)NCc1ccc(Cl)cc1)C(=O)CSc1ccc(F)cc1	i	i	-4.5*	i	i	i
OCCCNc1nc(-c2ccc(Cl)cc2)nc2ccccc12	-6.3*	i	1.6	i	i	i
Cc1ccc(NC(=O)CSCC(=O)Nc2cc(Cl)ccc2N2CCN(C)CC2)cc1	i	i	-5.2*	i	i	i
CC(C)C[C@H](NC(=O)[C@H](Cc1ccccc1)n1c(=O)[nH]c2ccccc2c1=O)C(=O)N1CCC(C(=O)O)CC1	-13*	i	-1	i	i	i
Cc1c([N+](=O)[O-])c(C/C=N/O)nn1C	i	/	-0.01	i	/	/
COC(=O)C1=C(C)N(Cc2ccccc2)C(=NCc2cc(OC)c(OC)c(OC)c2)N[C@H]1c1cccc(F)c1	i	i	-5.2*	i	i	i
O=C(Nc1ccc(Cc2ccncc2)cc1)c1ccc(N2CCOCC2)c([N+](=O)[O-])c1	i	i	-1.1	i	i	i
CCOC(=O)C1=C(C)N=C2SC(C(=O)OC)=CC(=O)N2C1c1ccc(F)cc1 (stereo not drawn)	i	i	-5.4*	i	i	i
O=S(=O)(Nc1nc2ccccc2nc1Nc1ccc2c(c1)OCCO2)c1cccs1	i	i	0.98	i	-7.7*	25*
O=C(NCc1ccccc1Cl)[C@@H]1CCCN1S(=O)(=O)c1ccc(Cl)cc1	i	/	/	/	/	/
O=C(COc1ccccc1F)N1CCCc2ccccc21	i	i	1.9	i	i	i
CC(=O)c1ccc(-n2c(-c3cc(-c4ccco4)[nH]n3)n[nH]c2=S)cc1	-12*	i	2.4	i	i	i
c1ccc(-c2nnc(-c3ccncc3)nc2-c2ccccc2)cc1	i	i	-0.1	+	i	i
COc1ccccc1NC(=O)Cc1nn(C)c(=O)c2ccccc12	i	i	0.05	i	i	25*
CCCOc1ccc(C(=O)N2CCN(Cc3ccc4c(c3)OCO4)CC2)cc1	i	i	-0.34	i	i	i
COC(=O)c1cc(NC(=O)Cc2cc(OC)c(OC)c(OC)c2)cc(C(=O)OC)c1	i	i	0.16	i	i	i
Cc1ccc(S(=O)(=O)N2CCCCC2C(=O)N(C)c2ccccc2)cc1 (stereo not drawn)	i	i	-0.96	i	i	i
CCOC(=O)c1c(O)c2ccccc2oc1=O	i	i	1.9	i	i	i
CC(C)(C)c1ccc(OC(=O)c2cccnc2)cc1	i	i	-4.5*	i	i	i
COc1cc2[nH]c3c(=O)n(CCN4CCOCC4)cnc3c2cc1OC	i	i	0.59	+	i	i
Oc1cc2c(cc1O)C1c3ccc(O)c(O)c3OCC1(O)C2 (stereo not drawn)	-12*	i	/	/	i	i
COc1ccc(CC(=O)N(Cc2ccccc2)C(C)C)cc1	i	i	-4.3*	i	i	i
CCCOc1ccc(C(=O)CCC(=O)NNC(=O)c2cccs2)cc1	i	/	/	/	/	/
Cc1cc(C(C)(C)C)oc1C(=O)N(CC(=O)NC1CCCC1)c1ccc(F)cc1	i	i	-0.02	i	i	i
SMILES	TMEM16A act	CHT PAM	Kir21 block	Rce1 inh	CHT inh	ANO1 block
CCc1nc(CNC(=O)C2CCC(=O)N(Cc3cccc(OC)c3)C2)no1 (stereo not drawn)	i	i	0.99	i	i	i
CCS(=O)(=O)N1CCC(NC(=O)C(Cc2cccc(OC)c2OC)NC(C)=O)CC1 (stereo not drawn)	i	/	-1.9	i	/	/
COCCCNCCCOc1ccc(C(C)(C)c2ccccc2)cc1	i	i	-8.2*	i	i	i
O=C(O)CN1C(=O)/C(=C/c2ccc(SCc3ccccc3)o2)SC1=S	i	/	/	/	/	/
COc1ccccc1CNC(=O)[C@H](C)NC(=O)C1CCN(C(=O)[C@@H](N)C(C)C)CC1	i	i	-0.9	i	i	i
CN(C)C(=O)C(CCN1CCC(O)(c2ccc(Cl)cc2)CC1)(c1ccccc1)c1ccccc1	i	i	-4.9*	i	i	i
O=C(N1CCOCC1)N1CCN(S(=O)(=O)c2cccc([N+](=O)[O-])c2)CC1	i	i	0.52	i	i	i
CCN1CCN(c2ncnc3c2cnn3-c2ccccc2)CC1	i	i	-0.45	i	i	i
C=C(C)C(=O)OCC(O)COc1ccc(C(C)(C)c2ccc(OCC(O)COC(=O)C(=C)C)cc2)cc1 (stereo not drawn)	i	i	0.17	i	i	100*
CC(=O)NC(CC(=O)OCC(=O)c1ccc(NC(=O)CC(C)C)cc1)c1ccccc1 (stereo not drawn)	i	/	/	/	/	/
CCN1CCN(c2oc(COc3ccc(Cl)cc3)nc2C#N)CC1	i	i	0.36	i	i	i
COc1ccc(CCNC(=O)CSc2nnc(-c3ccccc3)c3ccccc23)cc1OC	i	i	-0.22	i	i	i
Cc1ccc(NC(=O)CN(C)C(=O)c2ccc(Cl)nc2)cc1	i	i	3.6	i	i	i
CCOc1ccc(-n2ccc(=O)c(C(=O)Nc3ccc(S(=O)(=O)Nc4nccs4)cc3)n2)cc1	-23*	i	1.9	i	i	i
COc1ccc(NC(=O)COC(=O)CO/N=C(\C)c2ccc3c(c2)OCO3)cc1S(N)(=O)=O	i	/	/	/	/	/
COC(=O)c1c(NC(=O)CCNCc2ccco2)sc2c1CCC2	i	i	-8.1*	/	i	i
Cc1ccc(Cn2c(=N)n(CC(=O)c3ccccc3)c3ccccc32)cc1	i	i	-8.9*	i	i	25*
Cc1c(C(C)C)c(=O)n(-c2ccc(S(=O)(=O)NC3CCCCC3)cc2)n1C	i	i	-1.4	i	i	i
O=S(=O)(NCc1csc(-c2ccccc2)n1)c1ccc(Cl)s1	i	i	-4.6*	i	i	i
Cc1cc(NC(=O)C(C)SCC(=O)OCc2c(Cl)cccc2Cl)no1 (stereo not drawn)	i	i	-0.18	i	i	i
CCN=C(NCC)SC1CC(=O)N(c2cccc(OCC)c2)C1=O (stereo not drawn)	-9.4*	i	0.37	i	i	i
Cc1ccc(-c2cc(-c3ccc(Cl)cc3)c(C#N)c(N)n2)o1	i	i	-4.5*	i	i	i

Compound activity deposited in PubChem by several laboratories.
